Screens (PubChem)
An excerpt weighted towards active compounds, which were near 3.5% of everything screened.
HSP90 inh: HSP90 refolding inhibition in rabbit reticulocyte lysate | luciferase refolding luminescence, 3 h | inhibition, % at 5.6 µM | hit rate 0.91% among 290,000;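 active means inhibition above the screen-wide mean plus 3 SD, computed separately per campaign, cut at about 16% in these data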;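 further: 0% = DMSO wells and 100% = 60 µM geldanamycin wells; inhibitors lower the luminescence because luciferase stays unfolded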
TRAIL sens C8: caspase-8 TRAIL sensitization; NB7+C8 cells + TRAIL, ATPlite viability luminescence; inhibition (viability loss, TRAIL sensitization), % at 10 µM; hit rate 1% among 360,000; AID 624354;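 active means compounds causing at least 50% loss of cell viability in the single-dose screen, relative to plate controls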
Platelet DG rel: modulates dense granule release in human platelets. AID 1663. hit rate 0.22% among 300,000. inhibition, %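 (compounds screened at 7.5 µM in platelet-rich plasma)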. human platelet-rich plasma, SFLLRN dense granule ATP release, luminescence;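 active means mean replicate score, as percent of positive control, at or above 50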
TWEAK Fn14 block: TWEAK-Fn14 signaling inhibition | inhibition, % at 10 µM | hit rate 2% among 360,000 | TWEAK-stimulated Fn14 reporter cells, luciferase luminescence, 8 h | AID 1159606; in the data active means inhibition above about 50%
PPC-1+TRAIL kill: compounds killing PPC-1 cancer cells with TRAIL present (potentiator screen, no TRAIL-free arm). PPC-1 cells + TRAIL, ATPLite viability luminescence. AID 1443. hit rate 0.41% among 220,000. cell killing (% activity), % at 4 µM or 5 µM;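 active means cell killing above 50% in the first pass at 4 µM, then a duplicate retest at 5 µM averaging 50% or more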;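 further: plate controls were cells with TRAIL plus DMSO for no effect and medium-only wells lacking cells for full effect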
TROY signal inh: TROY signaling inhibition | Q293 LMP1-TROYcd NF-kB luciferase reporter, 4 h | inhibition, % at 10 µM | hit rate 0.98% among 360,000 | AID 1347056;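 active means compounds whose plate-normalised and pattern-corrected inhibition of the luciferase reporter signal at the single screening dose is 50% or more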
HSP90 inh confirm: HSP90 inhibition, confirmation assay; rabbit reticulocyte lysate, luciferase refolding luminescence, 3 h; shares compounds with HSP90 inh; inhibition, % at 5.9 µM; hit rate 64% among 2,300; in the data active means inhibition above about 18%;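 further: 0% = vehicle wells and 100% = reference inhibitor wells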
FLuc counter: counter-screen for HSP90 inhibitors: inhibitors of firefly luciferase | hit rate 48% among 2,300 | shares compounds with HSP90 inh | AID 1847 | inhibition, % at 5.9 µM | purified native firefly luciferase, luminescence;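 active means inhibition above the mean inhibition of all tested sample wells plus 3 SD, cut at about 10% in these data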;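 further: 0% = DMSO with luciferase and 100% = wells lacking luciferase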
Target sequence (P08659 whole entry, looked up): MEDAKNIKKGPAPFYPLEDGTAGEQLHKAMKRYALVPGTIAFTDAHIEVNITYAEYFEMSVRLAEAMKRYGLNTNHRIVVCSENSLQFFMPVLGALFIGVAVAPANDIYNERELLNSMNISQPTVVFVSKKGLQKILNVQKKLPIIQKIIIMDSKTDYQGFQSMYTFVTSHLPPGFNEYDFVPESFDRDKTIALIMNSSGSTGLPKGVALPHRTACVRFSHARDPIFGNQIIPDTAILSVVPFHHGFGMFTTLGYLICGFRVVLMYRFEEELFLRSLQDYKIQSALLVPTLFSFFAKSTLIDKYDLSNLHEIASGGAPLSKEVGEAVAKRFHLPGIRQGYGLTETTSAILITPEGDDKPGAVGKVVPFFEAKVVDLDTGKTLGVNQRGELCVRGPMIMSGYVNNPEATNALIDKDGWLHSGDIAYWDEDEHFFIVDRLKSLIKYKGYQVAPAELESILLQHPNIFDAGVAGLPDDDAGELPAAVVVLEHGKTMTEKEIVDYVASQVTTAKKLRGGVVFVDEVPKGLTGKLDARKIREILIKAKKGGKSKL
* = called active by the depositor; / = no result given.

SMILES | HSP90 inh | TRAIL sens C8 | Platelet DG rel | TWEAK Fn14 block | PPC-1+TRAIL kill | TROY signal inh | HSP90 inh confirm | FLuc counter
Cc1cn([C@H]2C[C@H](O)[C@@H](/C=C/C(=O)NCCc3ccc4ccccc4c3)O2)c(=O)[nH]c1=O | / | -15.8 | / | 10.9 | / | 5.3 | / | /
COc1ccc(C(=O)Nn2c(SCC(=O)c3ccc(Cl)cc3)nc3ccccc3c2=O)cc1 | 77.2* | 13.8 | 3.5 | 91.0* | 40.7 | 79.1* | 52.7* | 45.6*
O=C1CCC(=O)N1c1ccc(-c2nc3ccccc3s2)cc1 | 46.3* | 77.7* | 35.5 | 90.4* | 30.9 | 82.7* | 74.4* | 66.0*
COc1cccc(CN(C)C[C@H]2OCc3cnnn3CCCC(=O)N([C@H](C)CO)C[C@@H]2C)c1 | / | -7.2 | / | -11.3 | / | -20.1 | / | /
CCOc1ccc2nc(NC(=O)CSc3cn[nH]n3)sc2c1 | 19.0* | 31.0 | 12.9 | -6.8 | / | -27.9 | 25.3* | 13.7*
COc1ccc(CCNC(=O)CCCN2C(=O)c3ccccc3C2=O)cc1 | 2.4 | -7.5 | 8.4 | 3.8 | 13.9 | 0.7 | / | /
CC(=O)CC(=O)Nc1nc(C)cc(C)n1 | 27.1* | -6.6 | -4.5 | 22.2 | 4.1 | 12.2 | -1.1 | -3.5
O=C(NCCCN1CCCC1=O)c1cc(-c2cccnc2)nc2ccc(Cl)cc12 | 28.2* | -10.2 | 19.6 | -1.7 | 14.6 | -13.9 | -3.1 | -4.3
COc1cc(OC)cc(C(=O)Nc2cc(C)on2)c1 | -2.1 | -3.1 | 6.5 | 10.0 | / | -17.9 | / | /
Cc1nn(-c2ccccc2)c(Cl)c1/C=N/NC(=O)c1[nH]ncc1Br | 33.0* | 72.7* | 59.6* | 52.6* | / | 27.6 | 45.8* | 39.2*
CC1CCCCC12NC(=O)N(CC(=O)NCc1ccc3c(c1)OCO3)C2=O (stereo not drawn) | 25.5* | -18.9 | -3.9 | 8.1 | 14.6 | -10.7 | -5.6 | -9.8
CCc1cc(C(=O)N2CCCC(N3CCN(c4cccc(C(F)(F)F)c4)CC3)C2)n(C)n1 (stereo not drawn) | -1.1 | 14.1 | 4.6 | 26.2 | / | 23.5 | / | /
COC(=O)CCCn1c(C)cc(C(=O)CCl)c1C | 3.3 | 11.9 | -26.1 | 13.4 | -16.9 | 8.7 | / | /
Cc1cc(Br)cn2c(Cc3ccccc3)c(-c3cccc(Br)c3)nc12 | / | 23.4 | / | 25.6 | / | 12.3 | / | /
COc1ccccc1N(/N=C1\Sc2ccccc2C1=O)C(C)=O | 70.7* | 49.2 | -9.1 | 79.3* | 48.4 | 78.0* | 75.9* | 34.3*
COC(=O)c1ccc(COc2ccc3c(c2)CCC3)o1 | 22.7* | -16.6 | 7.9 | -19.2 | -20.6 | -55.0 | 40.1* | -15.6
COc1ccc(N(C(=O)c2ccco2)S(=O)(=O)c2ccc(F)cc2)cc1 | 16.9* | 1.5 | 0.2 | 5.7 | 25.3 | 10.5 | -0.5 | -3.7
Cc1ccc(-c2noc(CCC(=O)NCc3ccco3)n2)cc1 | 24.4* | -9.7 | -2.5 | 25.0 | -17.5 | 13.3 | -2.3 | -13.7
CCN(CC)c1ccc(C2C(C(=O)OC(C)C)C(=O)CC(C)(O)C2C(=O)OC(C)C)cc1 (stereo not drawn) | 31.6* | 10.6 | 0.6 | 42.8 | 2.6 | 15.1 | 2.3 | -1.7
COc1ccc(CC(=O)N(C)Cc2ccc(OC(F)F)cc2)cc1S(=O)(=O)N1CCOCC1 | / | -1.1 | / | 9.9 | / | 0.7 | / | /
NNC(=O)c1cccc(COc2ccc(Br)cc2)c1 | 59.6* | 22.7 | -3.1 | -14.2 | 12.4 | -67.0 | 49.0* | 16.6*
CCOC1=C2[C@@H](CN(S(=O)(=O)c3ccc(C)cc3)[C@H]2c2ccccc2F)[C@H]2C(=O)N(c3ccccc3)C(=O)[C@H]2C1 | / | 14.3 | / | 13.1 | / | -4.7 | / | /
COCC(=O)Nc1ccc(N2CCN(c3ccccc3)CC2)c(F)c1 | 27.4* | -4.5 | -0.1 | -8.2 | / | -11.7 | -7.3 | -12.6
CCCc1nc2ccc(C(=O)OC)cn2c1Cc1cccc(F)c1 | / | -5.2 | / | -3.3 | / | -10.3 | / | /
O=C(Nc1ccc2c(c1)OCCO2)c1ccccc1Cl | / | 42.0 | / | 22.6 | / | -51.3 | / | /
CCN(CC)CCNC(=O)c1[nH]c2ccc(OCc3ccccc3)cc2c1C | 0.2 | 11.2 | -0.8 | -27.9 | 14.6 | -4.0 | / | /
CCN(CC)c1ccc(NC(=O)Nc2ccc(C(C)=O)cc2)cc1 | 0.1 | 5.2 | -3.8 | 2.9 | -4.1 | -18.9 | / | /
CSc1nc(-c2cccs2)c(C#N)c(=O)[nH]1 | -0.8 | -10.2 | 4.4 | -22.4 | 20.3 | -1.1 | / | /
Cc1cc2nc(-c3cccnc3SCC(=O)NC(C)C)[nH]c2cc1C | 33.8* | 34.3 | 6.9 | -5.7 | 37.6 | 5.2 | -3.2 | -23.3
